This passage reports growth results from PubChem BioAssay (NCI).

About 83,000 compounds went through this panel and 20% of them were active in at least one assay; those are over-represented in the sample as a whole.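 How to read the values: 0–100, growth inhibition (40 = 60% inhibited); 0, no net growth; -100 to 0, cell death (-40 = 40% of starting cells died; -100 = all dead).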 A number with no mark means an inactive call. Active and inactive are the calls of the source. Rule for the calls: active = growth percent below 10; inactive = the rest.

Among the test systems are NCI-H23 lung; NCI-H226 lung; NCI-H322M lung; HOP-62 NSCLC; NCI-H460 lung; HOP-92 NSCLC; NCI-H522 lung; A549/ATCC NSCLC; 786-0 renal; COLO 205 colon.
What all share (assay): NCI-60 one-dose screen, 48 h (100 = growth as untreated, 0 = no growth, -100 = all killed)
Common to all, as to conditions: 10 µM unless noted

In the case of `CCOC(=O)COc1ccc2c(c1)O/C(=C\c1ccc(O)cc1)C2=O`, the growth was 104% with NCI-H23 lung; 97.7% in the assay on NCI-H226 lung; 99.7% with NCI-H322M lung; 104% in the assay on HOP-62 NSCLC; 104% in the assay on NCI-H460 lung; 115% in the assay on HOP-92 NSCLC. Besides, the growth is 97% with NCI-H522 lung, 108% in the assay with A549/ATCC NSCLC, 112% with 786-0 renal and 115% with COLO 205 colon.

Take `O=S(=O)(/N=c1/n(-c2ccccc2)nc2n1CCN2C1=NCCN1)c1ccc(-c2ccccc2)cc1`: the growth in the assay on NCI-H23 lung is 101%; with NCI-H226 lung, 101%; in the assay on NCI-H322M lung, 104%; with HOP-62 NSCLC, 99.1%; with NCI-H460 lung, 94.8%; with HOP-92 NSCLC, 82.3%. Also, the growth in the assay on NCI-H522 lung is 106%; in the assay with A549/ATCC NSCLC, 90.1%; with 786-0 renal, 89%; in the assay with COLO 205 colon, 109%.

Regarding `CCOC(=O)c1c[nH]c2cc(OCC3CC3)c(OCC3CC3)cc2c1=O`, the growth is 110% in the assay on NCI-H23 lung; 106% in the assay on NCI-H226 lung; 100% with NCI-H322M lung; 109% in the assay on HOP-62 NSCLC; 103% in the assay with NCI-H460 lung; 116% in the assay with HOP-92 NSCLC. In addition, the growth is 95.5% with NCI-H522 lung, 109% with A549/ATCC NSCLC, 120% in the assay on 786-0 renal and 113% in the assay on COLO 205 colon.

For the compound `O=C(N=c1n(-c2ccccc2)nc2n1CCN2C1=NCCN1C(=O)c1ccc(Cl)cc1)c1ccc(Cl)cc1`, the growth in the assay on NCI-H23 lung was 75.9%; in the assay on NCI-H226 lung it was 93.2%; with NCI-H322M lung, 86.9%; in the assay on HOP-62 NSCLC, 93.5%; with NCI-H460 lung, 60.6%; in the assay on HOP-92 NSCLC, 120%. Also, the growth in the assay with NCI-H522 lung is 64.2%; in the assay on A549/ATCC NSCLC, 65.4%; in the assay on 786-0 renal it was 83.1%; with COLO 205 colon, 75.1%.

Regarding `CC1(C)CC[C@]23CC[C@]4(C)[C@H](CC[C@@H]5[C@@]6(C)C/C(=C/c7cccnc7)C(=O)C(C)(C)[C@@H]6CC[C@]54C)[C@H]2[C@H]1OC3=O`, the growth is 46.7% [100 µM] with NCI-H23 lung; 24.6% [100 µM] in the assay with NCI-H226 lung; 65.2% [100 µM] with NCI-H322M lung; 25.2% [100 µM] in the assay with HOP-62 NSCLC; 23.2% [100 µM] in the assay with NCI-H460 lung; 24.8% [100 µM] with HOP-92 NSCLC. In addition, the growth was 30.5% [100 µM] in the assay on NCI-H522 lung, 44.8% [100 µM] with A549/ATCC NSCLC, 45.5% [100 µM] with 786-0 renal and 23.1% [100 µM] in the assay with COLO 205 colon.

Regarding `CC(=O)n1cc(C=O)c2ccccc21`, the growth in the assay on NCI-H23 lung is 94.4%; in the assay with NCI-H226 lung it was 91.1%; in the assay on NCI-H322M lung it was 105%; with HOP-62 NSCLC, 103%; in the assay on NCI-H460 lung it was 112%; with HOP-92 NSCLC it was 94.8%. In addition, the growth in the assay on NCI-H522 lung is 91.3%; with A549/ATCC NSCLC it was 89.4%; in the assay on 786-0 renal it was 101%; in the assay on COLO 205 colon it was 104%.

Regarding `C=C(C)[C@@H]1CC[C@]2(C(=O)OC)CC[C@]3(C)[C@H](CC[C@@H]4[C@@](C)(CCc5nn[nH]n5)[C@H](C(=C)C)CC[C@]43C)[C@@H]12`, the growth in the assay with NCI-H23 lung is -13.8% [100 µM] (active); in the assay on NCI-H226 lung it was -19.9% [100 µM] (active); in the assay on NCI-H322M lung, 9.71% [100 µM] (active); in the assay with HOP-62 NSCLC it was -72.7% [100 µM] (active); in the assay on NCI-H460 lung it was -59.3% [100 µM] (active); in the assay on HOP-92 NSCLC, -39.8% [100 µM] (active). Further, the growth in the assay with NCI-H522 lung was -25.3% [100 µM] (active); in the assay on A549/ATCC NSCLC, 2.03% [100 µM] (active); with 786-0 renal, -8.74% [100 µM] (active); with COLO 205 colon it was -62.9% [100 µM] (active).

For `CNC(=O)c1cc(Oc2ccc3nc(NC(=O)c4ccc5ncccc5c4)sc3c2)ccn1`, the growth with NCI-H23 lung was 92.7%; in the assay on NCI-H226 lung it was 68.6%; with NCI-H322M lung, 99%; with HOP-62 NSCLC it was 112%; in the assay on NCI-H460 lung it was 98.6%; in the assay on HOP-92 NSCLC it was 110%. For the same compound, the growth is 54.3% in the assay with NCI-H522 lung, 76.5% in the assay with A549/ATCC NSCLC, 98.4% in the assay with 786-0 renal and 95.8% in the assay on COLO 205 colon.

Consider `CC1(C)CC[C@]2(C(N)=O)CC[C@]3(C)C(=CC[C@@H]4[C@@]5(C)C/C(=C/c6cccnc6)C(=O)C(C)(C)[C@@H]5CC[C@]43C)[C@@H]2C1`, for which the growth in the assay with NCI-H23 lung was -2.72% [100 µM] (active); in the assay with NCI-H226 lung it was -36.8% [100 µM] (active); in the assay with NCI-H322M lung, -57.3% [100 µM] (active); in the assay with HOP-62 NSCLC, -55.5% [100 µM] (active); in the assay on NCI-H460 lung it was -51.8% [100 µM] (active); in the assay on HOP-92 NSCLC, -50.7% [100 µM] (active). Also, the growth with NCI-H522 lung is -59.7% [100 µM] (active); with A549/ATCC NSCLC, -35.9% [100 µM] (active); in the assay on 786-0 renal it was -38.4% [100 µM] (active); with COLO 205 colon, -57.6% [100 µM] (active).

Turning to `C=C(C)[C@@H]1CC[C@]2(C(N)=O)CC[C@]3(C)[C@H](CC[C@@H]4[C@@]5(C)CC[C@H](O)C(C)(C)[C@@H]5CC[C@]43C)[C@@H]12`, the growth with NCI-H23 lung is -27.1% [100 µM] (active); in the assay on NCI-H226 lung it was -50.5% [100 µM] (active); in the assay with NCI-H322M lung, -58.9% [100 µM] (active); in the assay on HOP-62 NSCLC it was -72.2% [100 µM] (active); in the assay with NCI-H460 lung, -37.5% [100 µM] (active); in the assay with HOP-92 NSCLC it was -62.8% [100 µM] (active). For the same compound, the growth in the assay with NCI-H522 lung is -53.8% [100 µM] (active); with A549/ATCC NSCLC, -69.3% [100 µM] (active); in the assay on 786-0 renal, -72.2% [100 µM] (active); in the assay on COLO 205 colon, -66.2% [100 µM] (active).

Take `CCOC(=O)c1nn(C2CCCCO2)c2ccc(NC(=O)CN3CCOCC3)cc12` (stereo not given): the growth in the assay with NCI-H23 lung is 99.7%; with NCI-H226 lung it was 106%; in the assay on NCI-H322M lung, 95.7%; in the assay on HOP-62 NSCLC it was 100%; in the assay with NCI-H460 lung it was 101%; in the assay on HOP-92 NSCLC it was 108%. The growth is 106% in the assay on NCI-H522 lung, 106% in the assay on A549/ATCC NSCLC, 98.3% with 786-0 renal and 118% with COLO 205 colon.

In the case of `COc1ccc(C(=O)CCC(=O)O)cc1`, the growth in the assay on NCI-H23 lung is 89.4%; in the assay on NCI-H226 lung it was 93.3%; in the assay on NCI-H322M lung, 97.3%; in the assay on HOP-62 NSCLC it was 104%; in the assay with NCI-H460 lung, 101%; in the assay on HOP-92 NSCLC, 105%. Also, the growth is 102% in the assay on NCI-H522 lung, 93.2% in the assay with A549/ATCC NSCLC, 103% in the assay on 786-0 renal and 101% with COLO 205 colon.

`Cc1ccc(NC(=O)N[C@@H](Cc2cc(F)cc(F)c2)C(=O)N[C@@H]2C(=O)N3CCC[C@H]3C(=O)N3CCCC[C@H]3C(=O)N[C@@H](C)C(=O)N3C[C@H](C)C[C@H]3C(=O)O[C@H]2C)cc1`: the growth in the assay on NCI-H23 lung is 33.5%; in the assay with NCI-H226 lung, 28.5%; in the assay on NCI-H322M lung, 62.8%; in the assay with HOP-62 NSCLC, 30.1%; with NCI-H460 lung, 25.6%; with HOP-92 NSCLC it was 29.8%. The growth in the assay with NCI-H522 lung is 31.8%; in the assay on A549/ATCC NSCLC it was 23.1%; with 786-0 renal, 28.2%; with COLO 205 colon, 7.51% (active).
